# PubChem BioAssay (Tox21)
# Inconclusive results are not listed. The source made the active and inactive calls. Calls come from the whole dose curve.
# Assay: qHTS assay to identify small molecule agonists of the NFkB signaling pathway - cell viability counter screen (AID 1159515); note: nearly all actives have a fitted effect of over 55% in size
# Details: NFkB-bla ME-180 viability, CellTiter-Glo luminescence, 5 h; series mostly up to 61 µM
# Excerpt: National Center for Advancing Translational Sciences [NCATS]
# NIH Chemical Genomics Center [NCGC]
# U.S. Environmental Protection Agency [EPA]
# National Institutes of Environmental Health Sciences [NIEHS]
# National Toxicology Program [NTP]
# U.S. Food and Drug Administration [FDA]
# Transcription factors and their stimulated target gene expression play pivotal roles across many cellular processes including responses to environmental stimuli. Proper regulation of associated pathways is critical to maintain cell health and function. Constitutive activation of transcription factor pathways has been implicated in tumors as it may block cellular functions such as apoptosis and lead to invasion and metastasis. One important transcription factor that stimulates gene expression in response to cytokines, UV radiation, and other stimuli is nuclear factor-kappa B (NFkB). To measure activation of the NFkB pathway, the CellSensor NFkB-bla ME-180 cell line (Life Technologies, Carlsbad, CA) that stably expresses beta-lactamase reporter gene under the regulation of a NF-kB response element was used. This assay allows measurement of the NFkB pathway activity induced by compounds in a ME-180 cell line. This system quantitates NF-kB activity using a FRET-based assay system where beta-lactamase expression disrupts FRET, allowing for fluorescent measurement of activity. This cell line has been used to screen the Tox21 10K compound library and to identify compounds that induce the NFkB pathway activity. The cytotoxicity of the Tox21 compound library against the NFkB-bla ME-180 cell line was tested in parallel by measuring cell viability using the CellTiter-Glo assay in the same wells.
# Tox21 Assay Protocol Summary:
# NFkB-bla ME-180 cells were dispensed at 2,000 cells/6 uL of assay medium per well into black wall/clear-bottom 1536-well plates using a Multidrop Combi (ThermoFisher Scientific, Waltham, MA) dispenser. After the assay plates were incubated at 37 C and 5% CO2 for an overnight, 23 nL of compounds dissolved in DMSO, positive controls or DMSO only was transferred to the assay plate by a Pintool station (Kalypsys, San Diego, CA). The assay plates were incubated at 37 C and 5% CO2 for 5 hr. One uL of LiveBLAzer B/G FRET substrate (Life Technologies) was added using a Flying Reagent Dispenser (Aurora Discovery, San Diego, CA) and the plates were incubated at room temperature for 1.5 hr. Fluorescence intensity (405 nm excitation, 460 nm and 530 nm emissions) was measured using an Envision plate reader (PerkinElmer, Shelton, CT). For cytotoxicity, 3 ul/well of CellTiter-Glo reagent was added into the assay plates using an FRD. After 30 min incubation at room temperature, the luminescence intensity was measured using a ViewLux plate reader (PerkinElmer).
row,SMILES,outcome
1,COC(=O)N[C@H](C(=O)N[C@@H](Cc1ccccc1)[C@@H](O)CN(Cc1ccc(-c2ccccn2)cc1)NC(=O)[C@@H](NC(=O)OC)C(C)(C)C)C(C)(C)C,inactive
2,Cc1ncc(CO)c(CN)c1O,inactive
3,C[C@]12CCC(=O)C=C1CC[C@@H]1[C@@H]2CC[C@@]2(C)[C@H]1CC[C@]2(O)C(=O)CO,inactive
4,O=C1CCCCC1C1CCCCC1 (stereo not given),inactive
5,CCc1cc(Cl)c(OC)c(C(=O)NC[C@@H]2CCCN2CC)c1O,inactive
6,O=C(CC(=O)C(F)(F)F)c1ccccc1,inactive
7,C[C@@H]1CN(c2c(F)c(F)c3c(=O)c(C(=O)O)cn(C4CC4)c3c2F)C[C@H](C)N1,inactive
8,COc1ccc2nc(NC(=O)Nc3ccccc3)sc2c1,inactive
9,N#Cc1ccc(C(c2ccc(C#N)cc2)n2cncn2)cc1,inactive
10,CC(C)NCC(O)COc1ccc(CCOCC2CC2)cc1 (stereo not given),inactive
11,CCC(=O)c1ccc2c(c1)N(CCCN(C)C)c1ccccc1S2,inactive
12,CC(C)OC(C)C,inactive
13,Cc1nc(N)nc(N)c1-c1ccc(Cl)c(Cl)c1,inactive
14,CC(=O)Oc1cc(C(C)C)c(OCCN(C)C)cc1C,inactive
15,CCC/C=C/CO,inactive
16,Cc1ccc(C(C)C)cc1O,inactive
17,O=Cc1ccc(O)c(O)c1O,inactive
18,NC(=O)NS(=O)(=O)c1ccc(Cl)cc1,inactive
19,OCc1c2ccccc2cc2ccccc12,inactive
20,COc1ccc(S(=O)(=O)Nc2nnc(CC(C)C)s2)cc1,inactive

row,SMILES,outcome
1,O=C1Nc2ccc([N+](=O)[O-])cc2C1=O,inactive
2,CCOc1ccc(NC(N)=O)cc1,inactive
3,CCCNC(C)C(=O)Nc1c(C)csc1C(=O)OC (stereo not given),inactive
4,OCc1ccccc1O,inactive
5,O=C1CCCc2ccccc21,inactive
6,NC(=O)Cc1cccc(C(=O)c2ccccc2)c1N,inactive
7,O=CCCc1ccccc1,inactive
8,CCN1CC(CCN2CCOCC2)C(c2ccccc2)(c2ccccc2)C1=O (stereo not given),inactive
9,CC(C)S,inactive
10,C=CCCCCCCCCO,inactive
11,C=CC(C)(O)CC/C=C(\C)CCC=C(C)C (stereo not given),inactive
12,CC(C)C[C@H](NC(=O)OCC1c2ccccc2-c2ccccc21)C(=O)O,inactive
13,CCCCCCCOC(=O)CCC,inactive
14,C[C@]12C(=O)OC(=O)[C@H]1[C@H]1C=C[C@@H]2C1,inactive
15,CC1CN(c2ccccc2)NC1=O (stereo not given),inactive
16,CCCC(CCC)(C(=O)OCC)C(=O)OCC,inactive
17,Cc1ccccc1C(=O)Nc1ccc(C(=O)N2CCCC(O)c3cc(Cl)ccc32)c(C)c1 (stereo not given),inactive
18,CC(C)(CO)[C@@H](O)C(=O)NCCC(=O)O,inactive
19,CC(C)=CCC[C@](C)(O)[C@@H]1CC=C(C)CC1,inactive
20,COc1cc(N)c(Cl)cc1C(=O)NC1CCN(Cc2ccccc2)CC1,inactive
